# Reference: PubChem BioAssay AID2570 (National Center for Advancing Translational Sciences (NCATS), 2010)
# Results filed as inconclusive are left out. A number with no mark means an inactive call. Calls come from the whole dose curve; as a rule, active = well fitted curve in the direction sought with a large enough effect; inconclusive = small, poorly fitted or top-dose-only effect, or another doubt; inactive = no such curve, though single readings can be large or run the other way.
# Target: Vasopressin V1b receptor (Homo sapiens) (UniProt P47901)
# Assay: Counterscreen Concentration-Response Assay for Antagonists of the Neuropeptide S Receptor: Vasopressin Receptor Calcium Signal Transduction
# Details: CHO-AVPR1B, vasopressin-stimulated calcium fluorescence, FDSS
# How it was run: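 CHO cells stably expressing human AVPR1B, calcium-dye loaded, were given compound, then stimulated with 60 nM vasopressin in HBSS/0.1% BSA. Peak kinetic fluorescence was normalized to DMSO and no-signal controls; AC50 from Hill fits.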
# Sequence of Vasopressin V1b receptor (Homo sapiens) (P47901 whole entry, looked up): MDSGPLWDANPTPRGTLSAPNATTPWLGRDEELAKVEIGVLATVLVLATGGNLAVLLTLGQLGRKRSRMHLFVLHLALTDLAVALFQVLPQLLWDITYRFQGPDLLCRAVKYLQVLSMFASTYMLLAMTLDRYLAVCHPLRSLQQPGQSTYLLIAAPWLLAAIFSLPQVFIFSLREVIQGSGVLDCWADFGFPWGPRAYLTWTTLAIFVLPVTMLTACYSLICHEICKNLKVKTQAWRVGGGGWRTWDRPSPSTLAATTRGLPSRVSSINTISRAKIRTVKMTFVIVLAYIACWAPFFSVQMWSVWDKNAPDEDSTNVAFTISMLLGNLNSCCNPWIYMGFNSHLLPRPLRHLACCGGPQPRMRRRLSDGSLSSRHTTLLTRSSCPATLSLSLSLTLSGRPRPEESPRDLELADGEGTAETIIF
smiles,measurement,value
COc1ccc(C2c3c(N)nc(CCCc4ccccc4)nc3Oc3ccc4ccccc4c32)cc1OC (stereo unspecified),max response,-15.9%
